Some test systems named below: RPMI-8226 leukemia; OVCAR-8 ovarian; OVCAR-5 ovarian; OVCAR-4 ovarian; SK-OV-3 ovarian; IGROV1 ovarian; OVCAR-3 ovarian; HS 578T breast; NCI/ADR-RES ovarian.
What all share (experiment): NCI-60 one-dose screen, 48 h (100 = growth as untreated, 0 = no growth, -100 = all killed)
Conditions in all cases: 10 µM unless noted

Compounds without any hit were thinned out: in the full panel of roughly 83,000, 20% have a hit.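 Cells were grown in 96-well plates and exposed to the test compound at a single concentration for 48 hours; results are reported as percent growth, with values below 10 considered active.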 Unmarked numbers belong to inactive results. The source made the active and inactive calls.

On to `COc1ccc(/C=C/C(=O)c2ccc(Nc3ccnc4cc(Cl)ccc34)cc2)cc1`, for which the growth in the experiment on RPMI-8226 leukemia is -32% (active); in the experiment with OVCAR-8 ovarian it was 97.9%; in the experiment on OVCAR-5 ovarian, 89.2%; with OVCAR-4 ovarian, 96.6%; in the experiment with SK-OV-3 ovarian, 111%; in the experiment on IGROV1 ovarian, 93.7%. Besides, the figures for the growth with OVCAR-3 ovarian, in the experiment with HS 578T breast and in the experiment with NCI/ADR-RES ovarian were 118%, 106% and 83.6%, respectively.

`CC1(C)CC(=O)C2=C(C1)N(c1ccc(OC(F)(F)F)cc1)C(N)=C(C#N)C2c1ccc(Br)cc1F` (stereo unspecified): the growth with RPMI-8226 leukemia is 100%; with OVCAR-8 ovarian, 35.8%; with OVCAR-5 ovarian, 87.2%; in the experiment on OVCAR-4 ovarian it was 54.9%; in the experiment with SK-OV-3 ovarian it was 61.2%; in the experiment on IGROV1 ovarian, 63.2%. The growth with OVCAR-3 ovarian was 58%; with HS 578T breast it was 23.7%; in the experiment with NCI/ADR-RES ovarian, 35.3%.

As for `C=C1C(=O)O[C@H]2[C@H]1CC/C(COC(=O)c1cc3ccccc3s1)=C\CC[C@@]1(C)O[C@@H]21`, the growth in the experiment on RPMI-8226 leukemia is -25.3% (active); in the experiment with OVCAR-8 ovarian, -12% (active); with OVCAR-5 ovarian, -57.3% (active); in the experiment with OVCAR-4 ovarian it was -62% (active); in the experiment on SK-OV-3 ovarian, 85.3%; in the experiment with OVCAR-3 ovarian it was -69% (active). The results for the growth with HS 578T breast and in the experiment with NCI/ADR-RES ovarian were -17.7% (active) and 1.73% (active), respectively.

For the compound `O=C1/C(=C/c2ccc([N+](=O)[O-])cc2)COc2ccc(O)cc21`, the growth was -16.4% (active) in the experiment on RPMI-8226 leukemia; 69.5% with OVCAR-8 ovarian; 99% with OVCAR-5 ovarian; 89.5% in the experiment on OVCAR-4 ovarian; 82.7% with OVCAR-3 ovarian; 89.3% with HS 578T breast. For the same compound, the growth with NCI/ADR-RES ovarian was 92.1%.

Take `Cn1c(I)c(C#CCO[Si](C)(C)C(C)(C)C)c(=O)[nH]c1=O`: the growth in the experiment on RPMI-8226 leukemia is 84.8%; with OVCAR-8 ovarian it was 94.8%; in the experiment with OVCAR-5 ovarian, 102%; in the experiment on OVCAR-4 ovarian it was 80%; with SK-OV-3 ovarian it was 105%; in the experiment with IGROV1 ovarian it was 81.4%. Further, the growth with OVCAR-3 ovarian is 75.4%; in the experiment with HS 578T breast, 106%; in the experiment with NCI/ADR-RES ovarian it was 102%.

For `CCOC(=O)c1cc2c(n1Cc1cc(OC)c(OC)c(OC)c1)-c1nc(N)sc1CCC2`, the growth in the experiment with RPMI-8226 leukemia is 75.9%; in the experiment with OVCAR-8 ovarian it was 55.4%; in the experiment on OVCAR-5 ovarian, 98.3%; with OVCAR-4 ovarian it was 65%; in the experiment on SK-OV-3 ovarian it was 29.3%; in the experiment with IGROV1 ovarian, 50.8%. In addition, the values for the growth in the experiment with OVCAR-3 ovarian, in the experiment on HS 578T breast and with NCI/ADR-RES ovarian were 21.1%, 55.7% and 20.8%, respectively.

As for `CC1CCN(CCOc2ccc(CNc3ccc4nc(CCC5CCCCC5)[nH]c4c3)cc2)CC1`, the growth in the experiment with RPMI-8226 leukemia was -15.7% (active); with OVCAR-8 ovarian, 43.1%; in the experiment with OVCAR-5 ovarian, 59.9%; in the experiment with OVCAR-4 ovarian it was 50.4%; in the experiment on SK-OV-3 ovarian it was 80.4%; in the experiment with IGROV1 ovarian it was 43.1%. The growth is 66.3% with OVCAR-3 ovarian and 51% in the experiment with NCI/ADR-RES ovarian.

Consider `CC(=O)/C(=C\c1c(-c2ccccc2)[nH]c2ccccc12)S(C)(=O)=O`, for which the growth with RPMI-8226 leukemia is -32.2% (active); with OVCAR-8 ovarian it was 40.9%; in the experiment with OVCAR-5 ovarian it was 78.3%; in the experiment on OVCAR-4 ovarian, -29.6% (active); with SK-OV-3 ovarian, 35.9%; in the experiment on IGROV1 ovarian, 54.1%. Further, the growth in the experiment on OVCAR-3 ovarian was -54.6% (active); with HS 578T breast, 3.31% (active); in the experiment on NCI/ADR-RES ovarian, -19.5% (active).

For `CCN1C(=S)N(c2ccccc2)C2NC(=S)N(/N=C/C=C/c3ccccc3OC)C21` (stereo unspecified), the growth in the experiment on RPMI-8226 leukemia was 13.3%; in the experiment on OVCAR-8 ovarian it was 1.79% (active); in the experiment on OVCAR-5 ovarian, 28.7%; with OVCAR-4 ovarian, 45%; with SK-OV-3 ovarian it was 30.5%; in the experiment on IGROV1 ovarian it was 23.8%. Moreover, the growth with OVCAR-3 ovarian is 2.96% (active); in the experiment on HS 578T breast, 9.64% (active); with NCI/ADR-RES ovarian, 4.46% (active).

For `Cn1cc(-c2csc(-c3cn(C(=O)OC(C)(C)C)c4ccc(Br)cc34)n2)c2ccnc(Cl)c21`, the growth with OVCAR-8 ovarian was 59.8%; in the experiment with OVCAR-5 ovarian it was 105%; with OVCAR-4 ovarian, 65.3%; in the experiment with SK-OV-3 ovarian, 82.8%; in the experiment on IGROV1 ovarian it was 89.1%; with OVCAR-3 ovarian it was 97.3%. In addition, the growth with HS 578T breast is 2.06% (active); with NCI/ADR-RES ovarian, 71.8%.

For the compound `COC1=CC(c2ccc[nH]2)=N/C1=C\c1[nH]c(C)c(CC(=O)OCc2ccccc2)c1CCC(=O)OCc1ccccc1`, the growth was -50.8% (active) with RPMI-8226 leukemia; -18.9% (active) in the experiment on OVCAR-8 ovarian; -17.1% (active) in the experiment on OVCAR-5 ovarian; 13.6% with OVCAR-4 ovarian; -13.6% (active) with SK-OV-3 ovarian; 12.6% with IGROV1 ovarian. Moreover, the growth in the experiment with OVCAR-3 ovarian was -86.8% (active); with HS 578T breast, -18.9% (active); with NCI/ADR-RES ovarian, -26.4% (active).

Consider `O=C(CN1C(=O)NC2NC(=O)NC21)N/N=C/c1ccccc1[N+](=O)[O-]` (stereo unspecified), for which the growth in the experiment with RPMI-8226 leukemia was 109%; in the experiment on OVCAR-8 ovarian it was 104%; with OVCAR-5 ovarian it was 108%; with OVCAR-4 ovarian, 99.6%; in the experiment on SK-OV-3 ovarian, 104%; in the experiment on IGROV1 ovarian it was 107%. Also, the growth in the experiment with OVCAR-3 ovarian was 123%; in the experiment with HS 578T breast it was 107%; in the experiment on NCI/ADR-RES ovarian, 105%.

For the compound `COc1cccc(CNc2ccc3ncnc(Nc4ccc(F)c(Cl)c4)c3c2)c1`, the growth was 68.3% with RPMI-8226 leukemia; 59.3% in the experiment on OVCAR-8 ovarian; 72.2% in the experiment with OVCAR-5 ovarian; 60.6% with OVCAR-4 ovarian; 42.6% with SK-OV-3 ovarian; 36.8% in the experiment with IGROV1 ovarian. Further, the figures for the growth in the experiment on OVCAR-3 ovarian, in the experiment with HS 578T breast and with NCI/ADR-RES ovarian were 53.8%, 87.4% and 54.7%, respectively.

In the case of `COc1cc2c(cc1OC)C(C)N(S(N)(=O)=O)CC2` (stereo unspecified), the growth is 96.4% in the experiment with RPMI-8226 leukemia; 97% with OVCAR-8 ovarian; 82.6% with OVCAR-5 ovarian; 105% in the experiment with OVCAR-4 ovarian; 103% with SK-OV-3 ovarian; 97.9% in the experiment on IGROV1 ovarian. The growth in the experiment with OVCAR-3 ovarian is 99.2%; with HS 578T breast, 105%; in the experiment with NCI/ADR-RES ovarian it was 96.9%.

Values taken from PubChem BioAssay (NCI).
